Glyco luc inh: blocks N-linked glycosylation in D54 reporter cells; D54 ERlucT glycosylation luciferase reporter, 24 h; percent of 100 nM tunicamycin response; reporter increase, % at 12.5 µM; 360,000 compounds, 0.23% hits; AID 588692;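 active = mean luciferase reporter signal, scaled so untreated is 0 and the glycosylation-blocking control 100, at or above a set limit in every replicate; inconclusive = mean reaches the limit but not every replicate does; inactive = mean below the limit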;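 note: luciferase carries N-glycosylation sites so blocking glycosylation raises the light; 0% = median of neutral control wells and 100% = median of 100 nM tunicamycin wells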
CASP6 VEID inh: inhibitors of human caspase-6 | P55212 | purified caspase-6, Z-VEID-R110 cleavage fluorescence | inhibition, % at 12.5 µM | 350,000 compounds, 0.53% hits;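 active = mean inhibition across replicates at least about 35%, with every replicate also reaching that limit, limit read from the data; inconclusive = only one of the two criteria met; inactive = neither criterion met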;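 note: 0% = median of neutral control wells and 100% = no fluorescence left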
NSD2 HMT inh: blocks human histone methyltransferase NSD2. NSD2 peptide methylation, AlphaScreen, 120 min. inhibition, % at 12.5 µM. 310,000 compounds, 0.54% hits; in the data active = inhibition above about 50%
RAD52 anneal inh: inhibitors of human RAD52 DNA annealing; P43351; recombinant RAD52 DNA annealing, FRET fluorescence; inhibition, % at 18.7 µM; 360,000 compounds, 0.46% hits; AID 651710;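 active = every replicate showing at least 50% inhibition; inconclusive = mean inhibition at least 50% but not in every replicate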
RAD54 inh: blocks human RAD54 Holliday junction branch migration. FAM/BHQ fluorescence. 360,000 compounds, 0.14% hits. AID 602329. inhibition, % at 10.4 µM. Q92698;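 active = mean normalized replicate activity at least 40 and at least half of replicates scoring 40 or more; inconclusive = only one of the two criteria met; inactive = mean below 40 and under half of replicates reaching 40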;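 note: 0% = median of neutral control wells and 100% = median of positive control wells; inhibitors cause a drop in the FAM fluorescence signal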
Target sequence (Q92698 whole entry, looked up): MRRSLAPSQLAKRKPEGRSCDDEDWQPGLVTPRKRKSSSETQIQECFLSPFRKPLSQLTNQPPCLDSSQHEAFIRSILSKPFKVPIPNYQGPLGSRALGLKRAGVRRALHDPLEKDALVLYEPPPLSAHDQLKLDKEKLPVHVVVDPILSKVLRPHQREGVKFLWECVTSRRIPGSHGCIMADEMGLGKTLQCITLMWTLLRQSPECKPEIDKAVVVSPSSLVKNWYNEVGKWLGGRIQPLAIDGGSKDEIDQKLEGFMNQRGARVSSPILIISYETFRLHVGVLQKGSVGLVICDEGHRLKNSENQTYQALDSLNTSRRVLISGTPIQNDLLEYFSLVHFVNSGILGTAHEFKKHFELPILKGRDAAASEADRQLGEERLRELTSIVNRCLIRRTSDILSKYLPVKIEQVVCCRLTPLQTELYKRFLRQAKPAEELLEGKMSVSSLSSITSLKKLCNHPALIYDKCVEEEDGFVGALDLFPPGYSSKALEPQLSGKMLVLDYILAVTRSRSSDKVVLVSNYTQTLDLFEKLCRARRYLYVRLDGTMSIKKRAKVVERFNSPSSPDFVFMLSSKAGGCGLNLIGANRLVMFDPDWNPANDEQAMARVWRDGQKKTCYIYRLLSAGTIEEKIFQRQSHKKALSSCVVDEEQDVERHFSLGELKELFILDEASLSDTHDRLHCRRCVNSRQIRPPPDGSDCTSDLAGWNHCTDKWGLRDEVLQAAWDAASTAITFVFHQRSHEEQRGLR
RAD52 DNA ctr: counter-screen for RAD52 inhibitors: DNA binding compounds; shares compounds with RAD52 anneal inh; Salmon sperm DNA/acridine orange FP displacement; AC50, µM; 1,000 compounds, 8% hits;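 active = fitted half-maximal concentration for signal loss at or below twice the highest dose tested, in every separate run, actives reach about 64 µM in these data; inconclusive = runs disagree, or flat partial signal loss, or poor fit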
* = called active by the depositor; i = inactive; ? = inconclusive; nt = no result shown. Most compounds without a hit are left out; they make up all but 1.2% or so of the library.

SMILES	Glyco luc inh	CASP6 VEID inh	NSD2 HMT inh	RAD52 anneal inh	RAD54 inh	RAD52 DNA ctr
C[C@H](CO)N1C[C@H](C)[C@H](CN(C)S(=O)(=O)c2ccccc2)Oc2c(NC(=O)Nc3ccc(F)cc3)cccc2C1=O	nt	nt	nt	7	5	nt
COc1ccc2c3c([nH]c2c1)[C@H](CO)NCC31CN(C(=O)Cc2cccnc2)C1	nt	nt	nt	-4	nt	nt
CC1CCN(CCOCCOc2ccc(Cl)cc2Br)CC1	0	7	0	52*	4	i
Cc1ccc2sc(N(CCCN(C)C)C(=O)CN3C(=O)c4ccccc4C3=O)nc2c1C	-1	-15	1	69*	20	i
COCC(=O)Nc1ccc2c(c1)C(=O)N(C)C[C@@H](OC)[C@H](C)CN(Cc1cc(-c3ccccc3)on1)[C@H](C)CO2	nt	0	nt	10	1	nt
COc1cccc(NC(C(=O)Nc2cccc(C(C)=O)c2)c2ccccc2)c1 (stereo not given)	-3	nt	0	nt	-8	nt
COc1ccc2sc(N(CCCN(C)C)C(=O)c3ccc(S(=O)(=O)N4CCCc5ccccc54)cc3)nc2c1	-8	-12	2	77*	2	i
COc1ccccc1-c1cnc2c(c1)C(=O)N([C@H](C)CO)C[C@H](C)[C@@H](CN(C)Cc1ccncc1)O2	nt	-1	nt	0	13	nt
COC(=O)C1=C(C)N(Cc2ccc(C(F)(F)F)cc2)C(=NCc2ccc(C(F)(F)F)cc2)NC1c1ccccc1 (stereo not given)	nt	5	nt	59*	nt	i
C[C@H]1CN([C@@H](C)CO)C(=O)c2cc(NC(=O)CCCCCC(=O)Nc3ccccc3N)ccc2O[C@H]1CN(C)S(=O)(=O)c1cn(C)cn1	nt	nt	nt	-16	1	nt
C[C@H]1CN([C@@H](C)CO)S(=O)(=O)c2ccc(C#Cc3ccccc3)cc2O[C@@H]1CN(C)C(=O)CN(C)C	nt	-2	nt	35	-4	nt
Cc1ccc(-c2csc(NC(=O)C[n+]3cc(-c4ccccc4)n4c3CCC4)n2)cc1	1	-4	11	50*	11	i
CO[C@@H]1CN(C)C(=O)c2ccc(NC(=O)C3CCC3)cc2OC[C@@H](C)N(C(=O)NC(C)C)C[C@@H]1C	nt	0	nt	-1	0	nt
CN(C)c1ccc(NC(=O)C[n+]2ccccc2)cc1	3	-126	1	45	-20	i
CNC(C)C(=O)NC(C(=O)N1CCCC1C(=O)Nc1ccc2[nH]ccc2c1)C(C)C (stereo not given)	7	-56	nt	96*	7	i
CN(C)CC(=O)N1[C@@H]2c3cccc(=O)n3C[C@@H]2[C@@H](CO)[C@@H]1C(=O)NCc1ccccc1F	nt	2	nt	-2	nt	nt
COc1ccc(C2c3ccc4ccccc4c3Oc3ncn(CCN(C)C)c(=N)c32)cc1 (stereo not given)	12	-34	11	57*	4	i
C[n+]1c2n(c3ccccc31)N=C(c1cc(C(C)(C)C)c(O)c(C(C)(C)C)c1)CS2	12	4	-2	60*	nt	i
Cc1ccc2c(c1)C(=O)N1[C@H]3c4cc(C)ccc4OC[C@@H]3[C@H](c3ccccc3)[C@]1(C)C(=O)N2	24	-2	nt	-13	-7	nt
Cn1c(=O)c2cc(NC(=S)NC3CCCCC3)ccc2n1Cc1ccc(F)cc1	-2	-2	2	-17	3	nt
CN1CCN(CCCNC(=O)c2ccc(/C=C3\Oc4ccccc4N(Cc4ccccc4F)C3=O)cc2)CC1	-4	-223	-23	96*	31	i
Cc1ccc(C(=O)N/C(=C\c2ccco2)C(=O)NCCN2CCCCC2)cc1C	0	-8	5	-5	-5	nt
Cc1cc(C)nc(/N=C(\N)Nc2ccc(S(=O)(=O)O)cc2)n1	1	2	0	-8	nt	nt
NCCCCCc1cn(CC(=O)NCCCCCCCCCCC(=O)N2CCNCC2)nn1	5	-176	nt	55*	-2	i
NC(=NCc1ccccc1)NC(=O)c1nc(Cl)c(N)nc1N	-6	nt	nt	50*	?	i
SMILES	Glyco luc inh	CASP6 VEID inh	NSD2 HMT inh	RAD52 anneal inh	RAD54 inh	RAD52 DNA ctr
COc1ccc(NC(=O)N(C)C[C@@H]2OCCCC[C@@H](C)Oc3ccc(NS(=O)(=O)c4ccccc4)cc3C(=O)N([C@@H](C)CO)C[C@H]2C)cc1	nt	1	nt	-64	2	nt
COc1ccc(-c2cc(NC=O)c3ncc(-c4cccc(C(=O)NCCN(C)C)c4)n3c2)c(OC)c1	-8	-64	-1	57*	32	i
CN1C[C@H]2[C@@H](c3ccccc31)[C@H](CO)N2Cc1ccccc1Cl	nt	-5	nt	6	-8	nt
Cc1cccc(S(=O)(=O)N2CC[C@@H]3[C@@H](CO)Nc4ccc(C#Cc5ccc(F)cc5)cc4[C@@H]32)c1	nt	-1	nt	2	8	nt
Fc1ccccc1CNc1nc(NCC2CC2)nc2ccsc12	-2	5	-1	51*	-9	i
Cc1noc(C)c1NC(=O)N(C)C[C@@H]1Oc2c(NC(=O)Nc3ccc(C(F)(F)F)cc3)cccc2C(=O)N([C@H](C)CO)C[C@H]1C	nt	3	nt	6	-6	nt
COc1ccc2[nH]c3c(C)c4ccncc4c(C)c3c2c1	-1	-7	nt	100*	36	i
NC[C@H](O)c1ccc(O)c(O)c1	0	79*	nt	70*	-5	i
CC(C)N1CCc2c(sc(NC(=S)NC(=O)c3ccccc3)c2C#N)C1	-3	-132	nt	54*	nt	i
N=C(N)c1ccc(N=Nc2c(O)ccc3c2[nH]c2ccccc23)cc1	-12	31	22	102*	nt	i
COc1ccc(C)cc1Nc1n[n+](-c2ccccc2)c(-c2c(OC)ccc3ccccc23)s1	1	9	nt	102*	2	i
C[C@@H]1CN([C@@H](C)CO)C(=O)Cc2cc(NC(=O)CCC(F)(F)F)ccc2O[C@@H]1CN(C)S(=O)(=O)c1ccc(F)cc1	nt	-1	nt	-7	4	nt
Cc1cc(C)cc(NC(=S)NCc2cccn2C)c1	-3	4	1	65*	nt	i
CCOc1ccc(-c2ncncc2-c2ccc(OC)cc2)c(O)c1	-3	nt	5	nt	-2	nt
COc1ccc(CN(C)C[C@H]2OCCCC[C@@H](C)Oc3ccc(NS(=O)(=O)c4ccccc4)cc3C(=O)N([C@@H](C)CO)C[C@H]2C)cc1	nt	-1	nt	26	7	nt
C[C@@H]1CN([C@H](C)CO)C(=O)c2cc(C#CC3CCCCC3)cnc2O[C@@H]1CN(C)Cc1ccncc1	nt	-2	nt	10	6	nt
NCC12CC3CC(C1)CC(c1ccc(Br)cc1)(C3)C2	-3	-14	2	57*	9	i
CN(CC(=O)Nc1ccc(S(=O)(=O)N2CCCC2)cc1)CC(=O)Nc1cccc(F)c1	-4	4	-6	58*	-2	i
CCCCCCCCCCCCCCCC[N+](C)(C)CC	-15	-119	nt	81*	51*	?
CCOC(=O)c1nn(-c2ccccc2)c(=O)c2c(N)scc12	0	nt	-6	nt	-7	nt
CCN(CC)CCN(C(=O)c1ccc(N2C(=O)CCC2=O)cc1)c1nc2cc3c(cc2s1)OCCO3	4	3	nt	80*	nt	i
CC(=O)C1CCC2C3CC=C4CC(SC(=N)N)CCC4(C)C3CCC12C (stereo not given)	4	18	8	51*	nt	i
COc1ccc2c3c(n(C)c2c1)[C@H](CO)N(C(=O)CC1CC1)CC31CCN(C(=O)CC2CC2)CC1	nt	0	nt	-3	nt	nt

Screening results from PubChem.
